Inconclusive results are not listed. Active and inactive are the calls of the source. Unless noted, calls come from the whole dose curve; as a rule, active = well fitted curve in the direction sought with a large enough effect; inconclusive = small, poorly fitted or top-dose-only effect, or another doubt; inactive = no such curve, though single readings can be large; an effect the other way counts as inactive or inconclusive.
Assays:
[1] = qHTS assay for measurement of the activity of small molecule inhibitors on Zika virus induced Caspase-3 activity in human iPSC derived neural progenitor cells (hNPCs) (AID 1224857); note: nearly all actives have a fitted effect of over 65% in size
Method in brief: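 hNPCs seeded 350 cells/well, cultured 16–20 h; compounds added 1 h before ZIKV (2 FFU/cell), 37 C 6 h. Caspase-Glo 3/7 luminescence after 30 min RT; % inhibition from induction scaled to uninfected (0%) and infected (100%) wells.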

[2] = qHTS assay for measurement of the activity of small molecule inhibitors on Zika virus induced Caspase-3 activity in human astrocytoma cells (AID 1224859)
Method in brief: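 Luminescence read-out (Caspase-Glo 3/7, 30 min RT) of caspase activity in SNB-19 cells infected 6 h with ZIKV, 2 FFU/cell, after 1 h compound pretreatment; % inhibition from induction normalised to uninfected (0%) and infected (100%) wells.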

[3] = P-glycoprotein substrates identified in KB-3-1 adenocarcinoma cell line, qHTS therapeutic library screen (AID 1346986); note: nearly all actives have a fitted effect of over 60% in size;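 note: potency is the fitted concentration of half-maximal effect; potency is for cytotoxicity meaning loss of cell viability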
Method in brief: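 Cells seeded 500/well in DMEM/10% FCS; compounds pinned in dose-response; 72 h incubation; CellTiter-Glo added, 5 min, luminescence. KB-8-5-11 run ±tariquidar to test reversal of P-gp resistance.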

[4] = P-glycoprotein substrates identified in KB-8-5-11 adenocarcinoma cell line, qHTS therapeutic library screen (AID 1346987); note: nearly all actives have a fitted effect of over 65% in size; note: potency is the fitted concentration of half-maximal effect
Method in brief: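 Steps: plate 500 KB-8-5-11 cells/well in DMEM + 10% FCS (colchicine removed); pin compounds in dose-response; incubate 72 h, 37 degree C, 5% CO2; add CellTiter-Glo, 5 min; read luminescence.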

[5] = NS1 protein of Zika virus - qHTS assay to identify small molecule inhibitors in human HEK 293 cells (AID 1347053); note: series mostly up to about 46 µM; nearly all actives have a fitted effect of over 55% in size
Method in brief: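 Following 20 h seeding, HEK 293 cells took compound, then 1 h later ZIKV MR766 (MOI = 0.5). Incubation ran 24 h at 37 C before TR-FRET detection of NS1; a drop in signal indicates inhibition.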

[6] = qHTS of pediatric cancer cell lines to identify multiple opportunities for drug repurposing: Primary screen for TC32 cells (AID 1347089); note: nearly all actives have a fitted effect of over 60% in size; note: potency is the fitted concentration of half-maximal effect
Method in brief: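 Measured quantity: luminescence from CellTiter-Glo, reflecting metabolically active TC32 cells following 48 h of compound. Curves came straight from multi-point titrations, with 8 or 11 points in primary and 11 in confirmatory screening.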

[7] = qHTS of pediatric cancer cell lines to identify multiple opportunities for drug repurposing: Primary screen for DAOY cells (AID 1347090); note: series mostly up to about 46 µM; nearly all actives have a fitted effect of over 55% in size
Method in brief: (§1)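 Cell viability, CellTiter-Glo luminescence; 500-1,000 cells/well, 8- or 11-point titration, 48 h compound exposure at 37 degrees C, 5% CO2. Controls: DMSO neutral, bortezomib 2.3 µM final as positive.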

[8] = qHTS of pediatric cancer cell lines to identify multiple opportunities for drug repurposing: Primary screen for SJ-GBM2 cells (AID 1347091)
Method in brief: as §1

[9] = qHTS of pediatric cancer cell lines to identify multiple opportunities for drug repurposing: Primary screen for A673 cells (AID 1347092); note: nearly all actives have a fitted effect of over 45% in size; note: potency is the fitted concentration of half-maximal effect
Method in brief: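 Cells are plated, rested 5 h, dosed by pintool, incubated 48 h, then lysed with CellTiter-Glo and read by luminescence. DMSO is the neutral control; bortezomib at 2.3 uM final is the positive control.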

[10] = qHTS of pediatric cancer cell lines to identify multiple opportunities for drug repurposing: Primary screen for SK-N-MC cells (AID 1347093); note: potency is the fitted concentration of half-maximal effect
Method in brief: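 Metabolically active cells were quantified by ATP-dependent luminescence (CellTiter-Glo, 15 min at room temperature) following 48 h treatment. Cells had been plated at 500-1,000 per well and settled for 5 h beforehand.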

[11] = qHTS of pediatric cancer cell lines to identify multiple opportunities for drug repurposing: Primary screen for BT-37 cells (AID 1347094); note: potency is the fitted concentration of half-maximal effect
Method in brief: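 Plated cells (500-1,000 per well, growth media) were allowed to settle for 5 hours, treated with compound dilutions for 48 hours, then lysed with CellTiter-Glo for 15 min at room temperature before luminescence reading.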

[12] = target: Atrial natriuretic peptide receptor 2 (Homo sapiens) (UniProt P20594); assay: Natriuretic polypeptide receptor (hNpr2) antagonism - Pilot subtype selectivity assay (AID 1347050; calls by dose curve)
Method in brief: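 Pilot selectivity screen against hNpr2: HEK293 cGMP-sensor cells are treated with LOPAC1280 compounds, then with hNppC peptide at 1 nM final. The cGMP-driven luminescence change over 20 min at room temperature is the read-out.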

[13] = target: T1, Tyrosine-protein phosphatase non-receptor type substrate 1 (Homo sapiens) + Leukocyte surface antigen CD47 (Homo sapiens) (UniProt P78324+Q08722); assay: CD47-SIRPalpha protein protein interaction - LANCE assay qHTS validation (AID 1347057; active = well fitted curve in the direction sought with a large enough effect in the signal ratio, with a control signal flat, not every such curve was filed as active; the % refers to the signal ratio; note: series mostly up to about 38 µM)
Method in brief: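 First, His-tagged CD47 and Eu-labelled anti-His antibody met the compound for 30 min; next, site-specifically biotinylated SIRPalpha was added for 30 min; finally streptavidin-APC was added before reading the TR-FRET ratio.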

[14] = target: T1, Tyrosine-protein phosphatase non-receptor type substrate 1 (Homo sapiens) + Leukocyte surface antigen CD47 (Homo sapiens); assay: CD47-SIRPalpha protein protein interaction - HTRF assay qHTS validation (AID 1347058; active = well fitted curve in the direction sought with a large enough effect in the signal ratio, not every such curve was filed as active; the % refers to the signal ratio;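 note: recombinant soluble extracellular CD47 with His tag and biotinylated SIRPalpha domains; series mostly up to about 38 µM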)
Method in brief: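 TR-FRET read (Ch1/Ch2 ratio) of soluble extracellular CD47 and Avi-biotinylated SIRPalpha domains in PBS pH 7.4 with 0.05% IGEPAL; 7-point compound titration. Sequential 30 min room-temperature steps; non-biotinylated SIRPalpha as control inhibitor.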

[15] = target: T1, Tyrosine-protein phosphatase non-receptor type substrate 1 (Homo sapiens) + Leukocyte surface antigen CD47 (Homo sapiens); assay: CD47-SIRPalpha protein protein interaction - Alpha assay qHTS validation (AID 1347059);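 note: bead proximity luminescence from CD47 binding SIRPalpha after compound preincubation with SIRPalpha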
Method in brief: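 Binding is measured by AlphaScreen proximity: Ni-NTA acceptor beads capture His-CD47, streptavidin donor beads capture biotin-SIRPalpha. Each of three additions (SIRPalpha with compound, CD47, beads) incubates 30 min at room temperature protected from light.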

[16] = target: Parathyroid hormone/parathyroid hormone-related peptide receptor (Homo sapiens) (UniProt Q03431); assay: qHTS for PTHR1 Agonists: Optimization Screen against the NCGC LOPAC library (AID 1347079);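 note: GloSensor cAMP luminescence in HEK-293 GP2 cells expressing human PTHR1 with IBMX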
Method in brief: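 Agonist readout: GloSensor cAMP luminescence, read after 15 min at room temperature. HEK-293-derived GP2 line carries PTHR1; compounds tested as a titration for 1 hr at 37C in presence of IBMX. M-PTH (1-15) served as control.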

Measured: Potency

Atrial natriuretic peptide receptor 2 (Homo sapiens), sequence (P20594 whole entry, looked up): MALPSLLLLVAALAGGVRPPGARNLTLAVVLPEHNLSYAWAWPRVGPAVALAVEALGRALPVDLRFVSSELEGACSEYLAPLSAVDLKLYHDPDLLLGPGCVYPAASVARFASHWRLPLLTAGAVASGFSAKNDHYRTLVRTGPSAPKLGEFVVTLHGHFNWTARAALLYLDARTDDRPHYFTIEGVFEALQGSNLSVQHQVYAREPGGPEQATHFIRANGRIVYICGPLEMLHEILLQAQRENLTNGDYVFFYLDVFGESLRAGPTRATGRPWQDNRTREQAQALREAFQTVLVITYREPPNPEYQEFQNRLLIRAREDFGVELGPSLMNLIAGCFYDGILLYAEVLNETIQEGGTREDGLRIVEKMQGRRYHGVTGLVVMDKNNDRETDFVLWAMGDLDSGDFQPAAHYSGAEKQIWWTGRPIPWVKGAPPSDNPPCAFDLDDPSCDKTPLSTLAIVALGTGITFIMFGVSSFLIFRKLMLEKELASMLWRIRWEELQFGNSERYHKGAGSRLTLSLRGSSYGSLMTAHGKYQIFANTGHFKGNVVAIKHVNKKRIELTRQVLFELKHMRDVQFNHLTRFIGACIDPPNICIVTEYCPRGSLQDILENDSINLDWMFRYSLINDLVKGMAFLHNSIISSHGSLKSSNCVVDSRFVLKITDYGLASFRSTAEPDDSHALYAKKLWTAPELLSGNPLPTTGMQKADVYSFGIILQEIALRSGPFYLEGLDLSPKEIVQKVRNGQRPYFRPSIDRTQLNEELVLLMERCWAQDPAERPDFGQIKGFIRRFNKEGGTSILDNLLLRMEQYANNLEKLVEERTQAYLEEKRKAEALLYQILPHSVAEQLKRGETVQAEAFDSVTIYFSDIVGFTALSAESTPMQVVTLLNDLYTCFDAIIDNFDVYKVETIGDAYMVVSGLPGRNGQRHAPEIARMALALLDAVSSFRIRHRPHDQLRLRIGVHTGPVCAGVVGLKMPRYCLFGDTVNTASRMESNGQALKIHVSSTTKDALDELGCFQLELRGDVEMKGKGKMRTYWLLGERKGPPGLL
Parathyroid hormone/parathyroid hormone-related peptide receptor (Homo sapiens), sequence (Q03431 whole entry, looked up): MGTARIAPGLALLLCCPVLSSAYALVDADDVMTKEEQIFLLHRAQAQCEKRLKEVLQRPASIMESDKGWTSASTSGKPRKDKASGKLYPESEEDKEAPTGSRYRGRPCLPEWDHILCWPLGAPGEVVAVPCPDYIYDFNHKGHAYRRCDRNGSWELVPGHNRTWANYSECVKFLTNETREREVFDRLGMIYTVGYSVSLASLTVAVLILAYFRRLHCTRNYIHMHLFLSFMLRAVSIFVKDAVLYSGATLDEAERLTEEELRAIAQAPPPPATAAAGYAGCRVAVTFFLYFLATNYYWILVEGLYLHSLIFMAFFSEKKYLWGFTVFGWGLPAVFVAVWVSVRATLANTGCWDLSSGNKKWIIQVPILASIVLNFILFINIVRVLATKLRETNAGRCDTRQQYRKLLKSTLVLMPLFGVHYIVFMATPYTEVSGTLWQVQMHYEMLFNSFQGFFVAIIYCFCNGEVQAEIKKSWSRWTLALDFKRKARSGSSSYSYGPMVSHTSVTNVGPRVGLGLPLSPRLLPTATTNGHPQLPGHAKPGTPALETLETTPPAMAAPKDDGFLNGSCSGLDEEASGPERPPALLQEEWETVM
T1 sequence (P78324 whole entry, looked up): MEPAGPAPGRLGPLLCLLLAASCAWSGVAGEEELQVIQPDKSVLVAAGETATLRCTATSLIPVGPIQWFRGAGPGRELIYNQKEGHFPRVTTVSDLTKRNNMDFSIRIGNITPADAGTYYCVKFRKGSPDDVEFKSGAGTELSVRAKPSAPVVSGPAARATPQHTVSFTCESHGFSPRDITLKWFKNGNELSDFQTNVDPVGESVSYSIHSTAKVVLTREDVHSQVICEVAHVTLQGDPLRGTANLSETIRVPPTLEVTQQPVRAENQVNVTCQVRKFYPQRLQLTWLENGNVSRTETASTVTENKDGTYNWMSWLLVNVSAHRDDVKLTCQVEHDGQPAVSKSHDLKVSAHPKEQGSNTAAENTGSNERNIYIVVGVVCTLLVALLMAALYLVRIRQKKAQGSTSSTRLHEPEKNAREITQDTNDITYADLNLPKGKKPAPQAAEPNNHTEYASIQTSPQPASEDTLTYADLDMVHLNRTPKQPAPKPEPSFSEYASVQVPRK
T1 sequence (Q08722 whole entry, looked up): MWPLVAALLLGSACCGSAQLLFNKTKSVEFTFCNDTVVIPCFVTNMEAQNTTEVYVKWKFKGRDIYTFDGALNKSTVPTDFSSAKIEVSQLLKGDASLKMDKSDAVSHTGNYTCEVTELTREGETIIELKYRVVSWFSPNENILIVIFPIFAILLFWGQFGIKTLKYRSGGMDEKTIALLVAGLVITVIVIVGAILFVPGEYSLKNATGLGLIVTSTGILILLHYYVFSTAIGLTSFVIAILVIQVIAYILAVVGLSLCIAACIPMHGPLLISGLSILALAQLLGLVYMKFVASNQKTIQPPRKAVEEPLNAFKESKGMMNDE

CN(CC1(C)CCCO1)S(=O)(=O)c1ccc(Cl)c(S(N)(=O)=O)c1 (stereo not given)
not listed: [12] | [13] | [14] | [15] | [16]
inactive: all other assays above

CCOC(=O)c1ccc(OCCN2C[C@H](O)[C@@H](O)[C@H](O)[C@H]2CO)cc1
not listed: [8] | [12] | [13] | [14] | [15] | [16]
inactive: all other assays above

CO/N=C(/C(=O)N[C@@H]1C(=O)N2C(C(=O)O)=C(Cn3nnc(C)n3)CS[C@H]12)c1csc(N)n1
not listed: [12] | [13] | [14] | [15] | [16]
inactive: all other assays above

NC(N)=NCCCCN=C(N)N
inactive: [1] | [2] | [4] | [12] | [13] | [14] | [15] | [16]

Cc1nn(-c2ccccc2)c(C)c1/C=N/N1CCN(Cc2ccccc2)CC1
inactive: [1] | [2] | [4] | [12] | [5] | [13] | [14] | [15] | [16]

O=C1NC(c2cccc([N+](=O)[O-])c2)=CCN1c1ccccc1O
inactive: [1] | [2] | [4] | [12] | [5] | [13] | [15] | [16]

O=S(=O)(O)c1ccc2nc(-c3ccccc3)[nH]c2c1
inactive: [1] | [2] | [4] | [5] | [6]

COc1ccccc1N1CCN(CCN2C(=O)CC3(CCCC3)CC2=O)CC1
inactive: [1] | [2] | [4] | [12] | [5] | [13] | [14] | [15] | [16]

CCCCCOc1ccc(C2SC(=O)NC2=O)cc1OCC (stereo not given)
inactive: [1] | [2] | [3] | [4] | [6] | [8] | [9] | [10] | [11]

Cn1cnc2c(NCc3ccccc3)nc(NCCO)nc21
inactive: [1] | [2] | [3] | [4] | [12] | [13] | [15] | [16]

CCCCC(O)/C=C(C)/C=C/C=C/C(=O)N1CCCC1=O (stereo not given)
not listed: [12] | [13] | [14] | [15] | [16]
inactive: all other assays above

Nc1ncnc2n[nH]c(Nc3ccc(F)cc3)c12
not listed: [6] | [7] | [8] | [9] | [10] | [11]
inactive: all other assays above

OCCc1ccccc1
not listed: [3] | [12] | [13] | [14] | [15] | [16]
inactive: all other assays above

O=[N+]([O-])c1nccn1CO[C@@H](CO)[C@H](O)CO
not listed: [3] | [12] | [13] | [14] | [15] | [16]
inactive: all other assays above

CC(C(=O)O)c1ccc(/C=C2\CCCCC2=O)cc1 (stereo not given)
not listed: [12] | [13] | [14] | [15] | [16]
inactive: all other assays above

CCOC(=O)NNc1ccc(N(CC)CC(C)O)nn1 (stereo not given)
not listed: [3] | [12] | [13] | [14] | [15] | [16]
inactive: all other assays above

CCN1C(=O)c2ccccc2C1Nc1ccc(OCCN2CCCCC2)cc1 (stereo not given)
not listed: [4] | [12] | [13] | [14] | [15] | [16]
inactive: all other assays above

CCOC(=O)c1ccc(NC(=O)CN2CCCCC2)cc1
inactive: [1] | [2] | [3] | [5] | [7] | [8] | [10] | [11]

CC(C)=CCNc1ncnc2c1ncn2[C@@H]1O[C@H](CO)[C@@H](O)[C@H]1O
active: [3] 5.8 µM | [4] 5.8 µM | [6] 5.92 µM | [9] 2.66 µM | [10] 3.76 µM | [11] 6.17 µM
inactive: [1] | [2] | [5]

CC(=O)Nc1ccn(C2COC(COC(=O)c3ccccc3)O2)c(=O)n1 (stereo not given)
inactive: [1] | [2] | [3] | [4] | [5] | [7] | [8]
active: [6] 1.67 µM | [9] 1.33 µM | [10] 0.75 µM

CC(=O)O[C@@H]1C(=O)O[C@@H]2[C@H]1OC(=O)[C@@H]2OC(C)=O
inactive: [1] | [2] | [3] | [4] | [6] | [8] | [11]
active: [10] 3.76 µM

C=CC[N+]1([C@H]2C[C@H]3[C@@H]4CC[C@H]5C[C@H](OC(C)=O)[C@@H](N6CCCCC6)C[C@]5(C)[C@H]4CC[C@]3(C)[C@H]2OC(=O)CC)CCCCC1
not listed: [8] | [12] | [13] | [14] | [15] | [16]
inactive: all other assays above

O=C(O)Cc1ccc(OCCNC[C@H](O)c2ccccc2)cc1
not listed: [3] | [12] | [13] | [14] | [15] | [16]
inactive: all other assays above

— PubChem BioAssay (NCATS)
